# Assay results from ChEMBL document CHEMBL3988442, “University of Dundee, Small-Polar-MMV Screening Library” (2021).
# For some assays here: Results with a measured potency or affinity are listed apart.
# Tests used:
# Design in all cases: scale not given: direction of the effect not stated beside the values
# [1] = biological target: Protein translocase subunit SecA (Escherichia coli (strain K12)) (UniProt P10408); experiment: Assay to Identify E. coli SecA ATPase Inhibitors; type: functional; details: 30 µM
# Protein translocase subunit SecA (Escherichia coli (strain K12)), sequence (P10408 whole entry): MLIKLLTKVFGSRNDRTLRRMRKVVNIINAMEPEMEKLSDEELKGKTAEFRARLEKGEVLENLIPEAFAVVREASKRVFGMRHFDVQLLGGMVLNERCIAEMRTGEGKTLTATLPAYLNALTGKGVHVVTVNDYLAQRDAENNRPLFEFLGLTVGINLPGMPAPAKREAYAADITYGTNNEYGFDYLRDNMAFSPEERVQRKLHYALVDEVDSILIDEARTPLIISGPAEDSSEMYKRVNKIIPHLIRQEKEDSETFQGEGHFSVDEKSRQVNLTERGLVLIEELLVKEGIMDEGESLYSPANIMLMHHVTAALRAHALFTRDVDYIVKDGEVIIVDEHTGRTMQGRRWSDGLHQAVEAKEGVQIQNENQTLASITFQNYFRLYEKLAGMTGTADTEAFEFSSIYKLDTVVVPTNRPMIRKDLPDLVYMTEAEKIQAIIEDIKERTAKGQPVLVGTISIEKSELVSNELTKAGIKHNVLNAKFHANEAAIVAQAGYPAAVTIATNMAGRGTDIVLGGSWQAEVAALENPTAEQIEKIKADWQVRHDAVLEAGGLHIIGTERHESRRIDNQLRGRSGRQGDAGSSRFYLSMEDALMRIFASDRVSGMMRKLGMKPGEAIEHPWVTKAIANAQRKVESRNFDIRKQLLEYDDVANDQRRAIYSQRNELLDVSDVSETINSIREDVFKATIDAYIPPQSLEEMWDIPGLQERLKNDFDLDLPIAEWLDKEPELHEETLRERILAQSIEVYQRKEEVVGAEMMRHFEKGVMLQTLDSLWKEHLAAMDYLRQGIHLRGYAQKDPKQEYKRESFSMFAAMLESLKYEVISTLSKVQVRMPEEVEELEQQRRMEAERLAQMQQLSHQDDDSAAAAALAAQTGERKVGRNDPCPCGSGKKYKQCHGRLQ
# [2] = biological target: T1, Ubiquitin-activating enzyme e1, putative (Leishmania donovani (strain BPK282A1)) (UniProt E9BSI1); experiment: Leishmania donovani Ubiquitin Activating Enzyme (LdE1); type: functional; details: 30 µM
# T1 sequence (whole entry): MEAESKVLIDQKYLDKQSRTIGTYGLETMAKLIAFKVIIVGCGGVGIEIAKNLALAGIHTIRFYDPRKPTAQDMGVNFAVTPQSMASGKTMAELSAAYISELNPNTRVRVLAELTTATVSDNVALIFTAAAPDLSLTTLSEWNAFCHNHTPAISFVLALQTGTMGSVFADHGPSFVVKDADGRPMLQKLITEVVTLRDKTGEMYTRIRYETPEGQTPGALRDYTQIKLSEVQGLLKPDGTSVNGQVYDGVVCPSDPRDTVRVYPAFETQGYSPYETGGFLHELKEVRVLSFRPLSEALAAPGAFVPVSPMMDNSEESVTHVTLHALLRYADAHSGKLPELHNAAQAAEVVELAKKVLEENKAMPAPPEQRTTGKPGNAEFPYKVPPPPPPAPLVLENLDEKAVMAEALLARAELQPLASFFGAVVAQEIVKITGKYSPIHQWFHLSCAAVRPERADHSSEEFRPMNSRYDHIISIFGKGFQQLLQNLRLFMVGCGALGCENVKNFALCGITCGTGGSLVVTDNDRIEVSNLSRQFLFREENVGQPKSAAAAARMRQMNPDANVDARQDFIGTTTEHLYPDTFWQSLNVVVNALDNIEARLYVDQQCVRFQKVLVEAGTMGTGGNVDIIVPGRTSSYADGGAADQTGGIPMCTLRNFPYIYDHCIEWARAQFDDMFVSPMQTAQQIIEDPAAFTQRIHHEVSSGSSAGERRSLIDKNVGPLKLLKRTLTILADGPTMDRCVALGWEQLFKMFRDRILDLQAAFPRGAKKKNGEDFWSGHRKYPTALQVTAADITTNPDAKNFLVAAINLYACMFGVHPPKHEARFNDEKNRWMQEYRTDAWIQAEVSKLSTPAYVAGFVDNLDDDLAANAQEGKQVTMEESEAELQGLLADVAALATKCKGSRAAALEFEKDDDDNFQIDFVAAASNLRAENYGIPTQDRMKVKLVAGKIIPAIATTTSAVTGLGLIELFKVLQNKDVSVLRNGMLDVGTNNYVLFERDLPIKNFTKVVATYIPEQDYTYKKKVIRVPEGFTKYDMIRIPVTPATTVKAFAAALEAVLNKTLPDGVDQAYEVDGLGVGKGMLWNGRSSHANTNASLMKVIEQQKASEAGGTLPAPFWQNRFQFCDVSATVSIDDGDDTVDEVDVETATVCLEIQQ
# [3] = biological target: AMP-activated protein kinase, AMPK (Homo sapiens) (UniProt P54646+O43741+P54619+Q9UGJ0+Q9Y478+Q13131+Q9UGI9); experiment: AMP-dependent Kinase enzyme assay. An in vitro enzyme assay that detects ADP turnover that is directly proportional to AMPK activity. This uses naive AMPK that is activated during the assay with MK-8722; type: functional; details: 30 µM
# [4] = biological target: Sialic acid-binding Ig-like lectin 9 (Homo sapiens) (UniProt Q9Y336); experiment: Hs-Siglec9 ALPHAscreen SOP 20170721; details: 10 µM
# Sialic acid-binding Ig-like lectin 9 (Homo sapiens), sequence (Q9Y336 whole entry): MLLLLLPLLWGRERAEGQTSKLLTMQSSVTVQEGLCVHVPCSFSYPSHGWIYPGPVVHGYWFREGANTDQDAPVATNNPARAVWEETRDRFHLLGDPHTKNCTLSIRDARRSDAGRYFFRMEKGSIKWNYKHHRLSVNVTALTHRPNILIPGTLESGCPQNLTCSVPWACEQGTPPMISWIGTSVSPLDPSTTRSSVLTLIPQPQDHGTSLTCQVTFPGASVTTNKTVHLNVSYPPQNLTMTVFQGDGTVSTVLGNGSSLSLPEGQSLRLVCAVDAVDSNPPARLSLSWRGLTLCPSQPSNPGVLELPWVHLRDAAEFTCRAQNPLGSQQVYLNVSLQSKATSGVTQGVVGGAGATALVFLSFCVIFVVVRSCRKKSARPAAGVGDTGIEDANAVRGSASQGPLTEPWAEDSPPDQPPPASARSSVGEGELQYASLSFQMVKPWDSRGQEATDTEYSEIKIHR
# Trypanosoma cruzi = experiment: Trypanosoma cruzi phosphomannomutase and mannose-1-phosphate guanylyltransferase assay; type: functional; details: 10 µM
# [5] = biological target: T2, Arginase-2, mitochondrial (Homo sapiens) (UniProt P78540); experiment: in vitro enzyme assay to detect the production of urea directly proportional to the activity of Arginase II; type: functional; details: 33.3 µM; further: in the data most compounds retested in dose-response had high values
# T2 sequence (whole entry): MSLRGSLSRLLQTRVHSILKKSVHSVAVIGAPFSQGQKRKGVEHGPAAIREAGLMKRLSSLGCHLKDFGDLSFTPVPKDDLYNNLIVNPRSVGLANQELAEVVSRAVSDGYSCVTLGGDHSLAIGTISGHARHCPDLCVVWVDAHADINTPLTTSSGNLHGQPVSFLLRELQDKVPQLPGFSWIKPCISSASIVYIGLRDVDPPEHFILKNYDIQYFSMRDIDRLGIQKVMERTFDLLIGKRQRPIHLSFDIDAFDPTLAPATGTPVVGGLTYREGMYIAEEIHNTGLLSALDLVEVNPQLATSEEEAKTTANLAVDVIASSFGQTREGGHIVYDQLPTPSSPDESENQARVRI
# [6] = biological target: T3, Proteasome subunit beta (Trypanosoma cruzi) (UniProt O96673); experiment: Trypanosoma cruzi proteasome chymotrypsin-like activity (TcProtChymo) assay.; further: in the data most compounds retested in dose-response had high values; type: functional; details: 9.37 µM
# T3 sequence (whole entry): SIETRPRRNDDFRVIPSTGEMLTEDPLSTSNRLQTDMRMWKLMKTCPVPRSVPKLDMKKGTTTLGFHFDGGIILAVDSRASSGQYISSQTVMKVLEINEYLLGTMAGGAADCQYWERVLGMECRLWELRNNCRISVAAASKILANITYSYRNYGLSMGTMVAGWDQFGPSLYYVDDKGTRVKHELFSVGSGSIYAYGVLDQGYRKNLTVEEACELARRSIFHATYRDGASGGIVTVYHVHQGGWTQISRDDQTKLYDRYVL
# Homo sapiens = organism: Homo sapiens; experiment: To identify inhibition of the IFN signalling (Jak-Stat) pathway via expression of an eGFP reporter gene under the control of an IFN-stimulated response element (ISRE) containing MxA promoter.; type: functional; details: 30 µM
# [7] = biological target: T4, Tyrosyl-tRNA synthetase, putative (Trypanosoma cruzi (strain CL Brener)) (UniProt Q4DSP6); experiment: Trypanosoma cruzi tyrosyl tRNA synthetase (TcYRS) _High Tyrosine SOP; type: functional; details: 30 µM; further: in the data most compounds retested in dose-response had high values
# T4 sequence (whole entry): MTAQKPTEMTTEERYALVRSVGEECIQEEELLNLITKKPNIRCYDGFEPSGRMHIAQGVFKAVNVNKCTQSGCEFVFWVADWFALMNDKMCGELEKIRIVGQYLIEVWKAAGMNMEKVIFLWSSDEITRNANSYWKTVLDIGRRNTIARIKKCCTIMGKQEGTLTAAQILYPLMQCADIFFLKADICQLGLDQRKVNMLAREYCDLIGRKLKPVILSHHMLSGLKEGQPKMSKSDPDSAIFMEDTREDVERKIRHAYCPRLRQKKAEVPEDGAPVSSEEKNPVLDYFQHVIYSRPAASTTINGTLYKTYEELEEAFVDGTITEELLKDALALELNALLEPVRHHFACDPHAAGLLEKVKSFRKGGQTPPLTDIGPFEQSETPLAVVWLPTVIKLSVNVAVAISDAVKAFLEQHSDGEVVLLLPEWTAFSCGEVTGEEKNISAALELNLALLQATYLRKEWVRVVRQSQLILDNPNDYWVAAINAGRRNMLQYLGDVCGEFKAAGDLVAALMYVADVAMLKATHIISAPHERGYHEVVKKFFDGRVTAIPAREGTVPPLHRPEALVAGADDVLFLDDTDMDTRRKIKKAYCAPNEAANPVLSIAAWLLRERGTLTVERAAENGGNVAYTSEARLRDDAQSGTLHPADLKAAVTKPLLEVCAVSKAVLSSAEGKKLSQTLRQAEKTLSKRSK
# [8] = biological target: T4, Tyrosyl-tRNA synthetase, putative (Trypanosoma cruzi (strain CL Brener)); experiment: Trypanosoma cruzi tyrosyl tRNA synthetase (TcYRS) SOP; type: functional; details: 30 µM
# [9] = biological target: Chromo domain-containing protein 1 (Saccharomyces cerevisiae (strain ATCC 204508 / S288c) (Baker's yeast)) (UniProt P32657); experiment: ScCHD-1 Enzyme Inhibition Assay; type: functional; details: 30 µM; further: in the data most compounds retested in dose-response had high values
# Chromo domain-containing protein 1 (Saccharomyces cerevisiae (strain ATCC 204508 / S288c) (Baker's yeast)), sequence (P32657 whole entry, the tested form may be a part): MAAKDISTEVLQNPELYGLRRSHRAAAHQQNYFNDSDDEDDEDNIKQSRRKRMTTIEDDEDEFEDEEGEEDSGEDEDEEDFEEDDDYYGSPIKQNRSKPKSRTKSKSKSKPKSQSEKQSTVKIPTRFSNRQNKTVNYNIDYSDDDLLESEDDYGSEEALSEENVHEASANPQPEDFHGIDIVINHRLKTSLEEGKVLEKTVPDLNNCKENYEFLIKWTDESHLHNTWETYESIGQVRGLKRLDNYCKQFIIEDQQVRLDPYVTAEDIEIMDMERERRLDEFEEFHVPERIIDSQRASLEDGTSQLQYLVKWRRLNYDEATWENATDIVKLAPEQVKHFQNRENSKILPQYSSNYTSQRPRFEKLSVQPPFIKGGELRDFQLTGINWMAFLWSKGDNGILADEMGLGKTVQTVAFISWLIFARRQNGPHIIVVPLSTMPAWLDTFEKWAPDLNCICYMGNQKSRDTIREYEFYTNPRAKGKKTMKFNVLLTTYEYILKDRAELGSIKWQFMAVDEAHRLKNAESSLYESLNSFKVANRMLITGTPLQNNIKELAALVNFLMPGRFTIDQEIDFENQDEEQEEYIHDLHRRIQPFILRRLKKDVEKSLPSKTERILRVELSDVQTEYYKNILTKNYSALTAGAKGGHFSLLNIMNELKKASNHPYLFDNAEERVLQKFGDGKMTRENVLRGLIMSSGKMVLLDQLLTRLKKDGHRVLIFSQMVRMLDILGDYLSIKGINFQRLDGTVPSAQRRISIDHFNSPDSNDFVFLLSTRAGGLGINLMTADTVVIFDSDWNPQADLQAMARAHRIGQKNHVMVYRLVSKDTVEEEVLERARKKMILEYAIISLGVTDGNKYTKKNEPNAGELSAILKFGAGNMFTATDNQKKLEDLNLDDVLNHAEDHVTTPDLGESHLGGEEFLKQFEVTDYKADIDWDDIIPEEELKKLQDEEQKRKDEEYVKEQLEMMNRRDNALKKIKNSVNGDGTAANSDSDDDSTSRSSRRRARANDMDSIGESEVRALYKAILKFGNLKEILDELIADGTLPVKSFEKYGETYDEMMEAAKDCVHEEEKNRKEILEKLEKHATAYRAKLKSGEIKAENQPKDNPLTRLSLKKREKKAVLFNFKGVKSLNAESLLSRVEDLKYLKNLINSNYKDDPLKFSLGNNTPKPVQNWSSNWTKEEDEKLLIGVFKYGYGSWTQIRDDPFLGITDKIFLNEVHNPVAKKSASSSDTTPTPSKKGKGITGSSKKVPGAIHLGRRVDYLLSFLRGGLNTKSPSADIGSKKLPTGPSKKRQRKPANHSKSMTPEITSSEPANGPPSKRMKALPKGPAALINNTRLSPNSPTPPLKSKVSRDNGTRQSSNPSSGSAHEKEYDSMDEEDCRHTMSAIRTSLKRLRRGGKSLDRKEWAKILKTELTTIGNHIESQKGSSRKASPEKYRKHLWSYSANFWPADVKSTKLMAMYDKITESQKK
SMILES,Percent Effect [1] [%],Percent Effect [2] [%],Percent Effect [3] [%],Percent Effect [4] [%],Percent Effect (Trypanosoma cruzi) [%],Percent Effect [5] [%],Percent Effect [6] [%],Percent Effect (Homo sapiens) [%],Percent Effect [7] [%],Percent Effect [8] [%],Percent Effect [9] [%]
CC(C)c1nn(C)c(Cl)c1CNCc1ccc2c(c1)OCCO2,-4.72,10.5,2.72,8.57,3.27,-5.04,2.28,-34.1,5.42,16.1,0.827
Cc1ccc(C(CNCC2CC2)N2CCOCC2)s1 (stereo unspecified),4.94,8.11,-0.221,3.49,-6.05,1.67,11.9,26.7,9.9,8.54,-6.06
CCCc1nc(N2CCN(CC)CC2)c2c(n1)c(C)nn2CC,-0.47,7.79,2.46,26.2,5.01,-6.9,10.5,10.3,7.53,16.1,-5.13
CCc1cnc(N2CC3(CCN(C(=O)c4ccoc4)C3)C2)nc1,-7.71,-10.4,3.45,3.13,-2.46,5.52,9.65,8.56,-2.15,-1.24,-0.64
O=C1COC2(CCN(Cc3ccccn3)CC2)CN1CC1CC1,0.889,2.6,17.2,2.67,-4.83,-1.94,-3.13,9.22,1.06,3.85,-1.35
Cc1nc(C2CCCN(C(=O)c3cccc(S(C)(=O)=O)c3)C2)no1 (stereo unspecified),-1.36,-1.27,5.98,4.04,-1.95,7.96,12.3,-20.9,0,0,3.1
NC(=O)c1cnn2c1NCC(CNCCc1ccco1)C2 (stereo unspecified),-1.64,2.63,2.04,-0.712,-5.26,3.45,8.86,7.72,2.45,7.32,-1.74
COCCN(C)Cc1ccc(OC)c(OC(F)F)c1,-0.72,0,2.88,0.875,-20.8,6.9,0.499,-9.7,-1.07,-6.17,2.42
Cc1ccc(NC2CCN(C(=O)Cc3ccc(C#N)cc3)CC2)nn1,-4.53,2.7,-6.02,18.2,4.81,-4.41,3.24,-19.9,6.4,18.5,-10.7
Cn1nc(C2CN(C(=O)c3cscn3)C2)c2nccnc21,-0.655,17.6,-2.02,-2.09,1.38,2.55,17.2,8.4,6.45,11.7,-18.2
CCN(Cc1ccc2c(c1)OCCO2)C(=O)NCc1nc(C)cs1,0.275,10.4,-0.784,-5.04,-0.294,4.84,14.6,11.4,4.76,11.8,-19.3
CNC(=O)c1cnc(/C=C/c2cc(OC)c(OC)c(OC)c2)s1,-3.62,16.2,-4.03,8.07,1.56,21.2,16,40.4,9.9,18.3,-13
Cc1cc(CN(C)Cc2cc3c(cc2OC(F)F)OCO3)on1,-6.72,2.7,1.74,-1.22,-0.684,3.23,5.24,-2.07,0,1.24,-2.37
CN(Cc1ccc(Cl)s1)C(=O)NCc1nnc2n1CCC2,-2.21,21.1,2.58,-10.7,4.2,-3.96,7.87,0.395,6.4,18.5,-7.27
Cc1nc(CN2CCC3(CCCN(Cc4cnn(C)c4)C3)C2=O)cs1 (stereo unspecified),2.6,10.7,-6.96,4.34,-5.79,-57.2,10.3,-6.36,3.12,10,-5.7
CCN(c1ccc(C(=O)N2CCCC(C)C2)cc1)S(=O)(=O)CC (stereo unspecified),-1.59,-4.17,8.62,-2.11,0.0972,-3.09,9.3,23.2,-2.1,-7.69,1.02
